# Experimental data from publication PMC5540273 (PLoS ONE, 2017).
# How the values were obtained:
# Conditions in all cases: concentration: 1 μM,replicates: in singlicate; n = 1
# AAK1 = tested on: AAK1
# ABL1-nonphosphorylated = tested on: ABL1-nonphosphorylated
# ABL1-phosphorylated = tested on: ABL1-phosphorylated
# ABL2 = tested on: ABL2
# ACVR1B = tested on: ACVR1B
# ACVR1 = tested on: ACVR1
# ACVR2A = tested on: ACVR2A
# ACVR2B = tested on: ACVR2B
# ACVRL1 = tested on: ACVRL1
# ADCK3 = tested on: T1, ADCK3
# T1 construct: gene CABC1
# ADCK4 = tested on: ADCK4
# AKT1 = tested on: AKT1
# AKT2 = tested on: AKT2
# AKT3 = tested on: AKT3
# ALK = tested on: ALK
# AMPK-alpha1 = tested on: T2, AMPK-alpha1
# T2 construct: gene PRKAA1
# AMPK-alpha2 = tested on: T3, AMPK-alpha2
# T3 construct: gene PRKAA2
# ANKK1 = tested on: ANKK1
# ARK5 = tested on: T4, ARK5
# T4 construct: gene NUAK1
# ASK1 = tested on: T5, ASK1
# T5 construct: gene MAP3K5
# 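Further: KINOMEscan kinase panel screen.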
SMILES,%Inh (AAK1),%Inh (ABL1-nonphosphorylated),%Inh (ABL1-phosphorylated),%Inh (ABL2),%Inh (ACVR1B),%Inh (ACVR1),%Inh (ACVR2A),%Inh (ACVR2B),%Inh (ACVRL1),%Inh (ADCK3),%Inh (ADCK4),%Inh (AKT1),%Inh (AKT2),%Inh (AKT3),%Inh (ALK),%Inh (AMPK-alpha1),%Inh (AMPK-alpha2),%Inh (ANKK1),%Inh (ARK5),%Inh (ASK1)
O=c1[nH]cc(-c2ccc(O)cc2)c2sc(-c3ccncc3)cc12 [GSK1033723],26%,0%,0%,0%,0%,0%,0%,0%,0%,34%,16%,0%,16%,97.2%,0%,0%,13%,10%,13%,0%
Cn1ccc2ncnc(Oc3ccc(NC(=O)Nc4cnn(C(C)(C)C)c4)c(Cl)c3)c21,3%,87%,39%,11%,2%,0%,0%,0%,17%,0%,0%,0%,8%,13%,0%,19%,20%,0%,19%,2%
Cn1cc(-c2cccc3c(N)c(C(N)=O)nnc23)cn1,36%,24%,0%,9%,28%,63%,27%,29%,3%,15%,11%,0%,0%,15%,10%,47%,49%,19%,0%,1%
COc1cccc(CNC(=O)NC2CCN(c3ccnc(Nc4cc(OC)c(OC)c(OC)c4)n3)C2)c1 (stereo not drawn) [GSK1379765],54%,0%,0%,20%,0%,0%,0%,14%,0%,24%,92.3%,0%,17%,0%,72%,0%,2%,42%,45%,7%
CCn1c(-c2nonc2N)nc2cncc(CNC3CCNCC3)c21.Cl [SB-747651],39%,5%,5%,13%,0%,8%,0%,0%,0%,1%,11%,72%,51%,66%,63%,6%,0%,22%,9%,9%
FC(F)(F)c1cc(Br)cc(Nc2nccc(-c3cnn4ncccc34)n2)c1 [GW810578],32%,0%,0%,0%,6%,15%,13%,2%,25%,10%,27%,6%,6%,20%,0%,24%,16%,27%,40%,0%
COc1cc(Nc2nccc(N3CCC(NC(=O)c4cccc(C#N)c4)C3)n2)cc(OC)c1OC (stereo not drawn) [GSK1379751],75%,0%,0%,3%,0%,98.8%,0%,0%,0%,4%,50%,0%,0%,0%,14%,0%,0%,24%,26%,0%
O=C(Nc1n[nH]c2cc(-c3ccco3)ccc12)C1CC1 [SB-737447],100%,37%,28%,0%,5%,0%,9%,0%,0%,8%,7%,0%,0%,0%,7%,3%,0%,27%,0%,0%
Cn1ccc2ncnc(Oc3ccc(NC(=O)Nc4cccc(C(F)(F)F)c4)c(F)c3)c21,15%,88%,51%,29%,0%,0%,32%,36%,7%,18%,0%,23%,0%,0%,20%,0%,0%,0%,5%,5%
CS(=O)(=O)c1cccc(CNc2nc(Nc3ccc4c(c3)[C@@H]3C[C@@H]4CNC3=O)ncc2C(F)(F)F)c1,92.6%,97.9%,93.2%,66%,0%,0%,0%,0%,0%,0%,0%,0%,0%,0%,0%,37%,28%,22%,94.6%,0%
NC(=O)Nc1sc(-c2ccc(F)cc2)cc1C(N)=O [GW789449],60%,49%,0%,3%,5%,0%,31%,28%,0%,5%,7%,0%,0%,0%,52%,25%,15%,86%,0%,26%
CN1CCN(CCNc2nc3cc(Oc4ccc(NC(=O)Nc5cc(C(F)(F)F)ccc5F)cc4)ccc3[nH]2)CC1.Cl.Cl [GW768504],0%,51%,23%,0%,0%,0%,0%,0%,0%,0%,22%,4%,0%,0%,0%,9%,11%,0%,29%,0%
CSc1nccc(-c2c(-c3ccc(F)cc3)ncn2CCCN2CCOCC2)n1.Cl [SB-217146],0%,35%,31%,0%,0%,0%,0%,0%,0%,0%,25%,14%,0%,0%,0%,0%,0%,1%,0%,0%
Cl.c1ccc(Oc2ccc(Nc3ccnc4cc(-c5ccc(CN6CCNCC6)o5)ccc34)cc2)nc1 [GW567142],2%,99.7%,84%,42%,0%,0%,0%,41%,0%,0%,18%,0%,0%,0%,15%,0%,0%,0%,12%,0%
c1ccc(Oc2ccc(Nc3ccnc4ccc(-c5ccccn5)cc34)cc2)cc1 [GW407034],13%,0%,0%,17%,0%,5%,6%,13%,0%,12%,19%,0%,17%,0%,28%,10%,0%,0%,26%,4%
COc1cc2c(Nc3ccc(NC(=O)c4ccccc4)cc3)ncnc2cc1OCCCN1CCOCC1 [GSK301329],0%,16%,0%,20%,0%,0%,0%,0%,0%,10%,0%,0%,0%,0%,9%,0%,0%,17%,28%,0%
CCCC(=O)Nc1n[nH]c2ncccc12 [SB-601436],0%,24%,0%,0%,0%,5%,0%,0%,0%,0%,0%,0%,0%,2%,0%,0%,0%,13%,0%,0%

SMILES,%Inh (AAK1),%Inh (ABL1-nonphosphorylated),%Inh (ABL1-phosphorylated),%Inh (ABL2),%Inh (ACVR1B),%Inh (ACVR1),%Inh (ACVR2A),%Inh (ACVR2B),%Inh (ACVRL1),%Inh (ADCK3),%Inh (ADCK4),%Inh (AKT1),%Inh (AKT2),%Inh (AKT3),%Inh (ALK),%Inh (AMPK-alpha1),%Inh (AMPK-alpha2),%Inh (ANKK1),%Inh (ARK5),%Inh (ASK1)
O=C(Nc1cccc(C(F)(F)F)c1)c1cccc(Oc2ccc3nccn3n2)c1,0%,98.5%,17%,76%,0%,0%,24%,8%,0%,14%,0%,0%,17%,1%,0%,8%,84%,0%,0%,5%
COc1cc2nccc(Nc3ccc(Oc4ccccc4)cc3)c2cc1OC.Cl [GI261656],6%,89%,14%,16%,0%,0%,0%,0%,0%,5%,40%,0%,0%,0%,4%,0%,0%,0%,7%,0%
O=C1NCCc2[nH]c(-c3ccncc3)cc21,77%,31%,0%,0%,40%,14%,40%,70%,19%,33%,0%,0%,0%,0%,0%,6%,0%,10%,0%,40%
CC(C)S(=O)(=O)N1CCN(Cc2ccc3c(c2)nc(NC(=O)c2ccsc2)n3C[C@H](O)c2ccccc2)CC1 [GW635815],38%,0%,2%,22%,15%,0%,0%,0%,0%,0%,27%,0%,16%,0%,68%,0%,2%,19%,60%,17%
Cn1ccc2ncnc(Oc3ccc(NC(=O)Nc4cc(C(C)(C)C)on4)c(Cl)c3)c21,18%,94.8%,51%,46%,15%,0%,12%,12%,0%,0%,19%,18%,0%,0%,38%,0%,21%,10%,4%,11%
C[C@@H]1CCN(C(=O)N2CCCC2)C[C@@H]1N(C)c1ncnc2[nH]ccc12,31%,51%,9%,0%,1%,0%,3%,0%,0%,7%,0%,0%,3%,0%,0%,66%,77%,0%,16%,0%
O=C(Nc1ccc(Oc2ccc3nc(NC(=O)C4CC4)cn3n2)c(F)c1)c1cccn(-c2ccccc2)c1=O,0%,99.9%,88%,62%,0%,19%,28%,31%,1%,16%,0%,18%,13%,30%,0%,0%,3%,0%,0%,3%
OCCn1cc(-c2cnc3nnn(Cc4ccc5ncccc5c4)c3n2)cn1,0%,32%,0%,0%,51%,0%,0%,0%,0%,0%,0%,0%,0%,45%,0%,3%,0%,0%,0%,19%
CC(=O)Nc1ccc(-c2cc3ncnc(SCC(=O)O)c3s2)cc1,44%,15%,3%,8%,2%,0%,4%,30%,27%,0%,0%,0%,28%,16%,7%,2%,0%,22%,0%,0%
O=C(NCC1CC1)c1ccc(-c2cc(C(=O)NC3CC3)ccc2F)cc1 [GW810445],0%,0%,10%,3%,0%,0%,0%,6%,0%,0%,23%,24%,0%,0%,10%,0%,0%,0%,0%,19%
COc1cccc(C2=C(Nc3cccc(Cl)c3)C(=O)NC2=O)c1 [SB-341556],0%,0%,21%,8%,0%,65%,0%,0%,0%,24%,0%,0%,0%,0%,32%,0%,0%,0%,0%,5%
CN(c1ccccc1CNc1nc(Nc2ccc3c(c2)CC(=O)N3)ncc1C(F)(F)F)S(C)(=O)=O,10%,25%,7%,5%,28%,0%,0%,0%,0%,0%,0%,0%,0%,0%,92.4%,74%,70%,0%,92.1%,0%
Cc1ccc(Nc2ccnc(Nc3ccc4c(c3)CS(=O)(=O)C4)n2)cc1O.Cl [GW579362],80%,99.3%,99.8%,99.3%,84%,99.5%,72%,95.6%,85%,8%,100%,0%,0%,0%,51%,10%,17%,44%,25%,0%
N#Cc1cccc(C(=O)NC2CCN(c3ccnc(Nc4ccc(F)cc4)n3)C2)c1 (stereo not drawn) [GSK1379708],0%,0%,0%,4%,0%,31%,0%,0%,0%,0%,20%,0%,0%,0%,26%,16%,0%,0%,0%,0%
Cc1ccn2nc(-c3ccc(F)cc3)c(-c3ccncc3)c2c1.Cl [GW457859],0%,0%,0%,0%,0%,9%,0%,32%,0%,17%,59%,0%,0%,0%,1%,5%,0%,5%,5%,0%
COc1cc2ncn(-c3cc(OCC4CCCCC4)c(C(N)=O)s3)c2cc1OC [GSK204559],55%,0%,0%,14%,0%,5%,18%,32%,0%,11%,11%,0%,0%,0%,22%,0%,27%,14%,0%,14%
